The entries come from a sample that favours hits as a whole.
CHX counter – Cycloheximide Counterscreen for Small Molecule Inhibitors of Shiga Toxin | AID 2314, 2010 | cell reporter, cycloheximide protein synthesis inhibition counterscreen | 300,000 compounds, 12% hits | max response, %; in the data active = max response mostly above about 13%, no sharp cut-off; inactive = mostly below about 14%; also: read at 38.3 µM for the half of the compounds with a filed dose
Vaccinia Venus – qHTS for Stage-Specific Inhibitors of Vaccinia Orthopoxvirus: Venus Reporter Primary qHTS | Vaccinia virus Venus reporter expression, fluorescence | Potency, µM (highest dose often 36.5 µM), actives largely listed as inhibitors | 330,000 compounds, 0.46% hits; calls by dose curve; tested in A549 cells; also: nearly all actives have a fitted effect of over 30% in size
VACV mCherry inh – qHTS for Stage-Specific Inhibitors of Vaccinia Orthopoxvirus: mCherry Reporter Primary qHTS. 310,000 compounds, 0.63% hits. Potency, µM (titrated, usually from 36.5 µM), usual class: inhibitors. AID 720579, 2013. Vaccinia virus mCherry reporter infection, fluorescence; calls by dose curve; tested in A549 cells; also: nearly all actives have a fitted effect of over 35% in size
Shiga toxin inh – A qHTS for Small Molecule Inhibitors of Shiga Toxin | Vero cells, Shiga toxin protein synthesis inhibition reporter | inhibition, % at 38.7 µM | 290,000 compounds, 9.2% hits | AID 2315, 2010; in the data active = inhibition mostly above about 28%, no sharp cut-off; inactive = mostly below about 43%
MARV entry inh – qHTS for inhibitors of binding or entry into cells for Marburg Virus; Marburg virus pseudotyped entry inhibition, cell reporter; Potency, µM (titrated, usually from 37.8 µM), most hits filed as inhibitors; 300,000 compounds, 1.8% hits; AID 540276, 2011; calls by dose curve; tested in HEK293 cells
Lassa entry inh – qHTS for Inhibitors of binding or entry into cells for Lassa Virus; 300,000 compounds, 1.2% hits; Lassa virus pseudotype entry inhibition, cell reporter; AID 540256, 2011; Potency, µM (series often up to 37.9 µM), usual class: inhibitors; calls by dose curve; tested in HEK293 cells; also: nearly all actives have a fitted effect of over 50% in size
A number is an active result.

What do the screens show for `Cc1nn(-c2nc(-c3ccc(F)cc3)cc(C(F)(F)F)n2)c(C)c1Cl`?
Vaccinia Venus: inactive; VACV mCherry inh: inactive; MARV entry inh: inconclusive; Lassa entry inh: inactive

Results for CCC1CN(Cc2cccn2-c2ccccn2)Cc2cc(OC)ccc2O1 (stereo not given) ?
Vaccinia Venus: inactive; VACV mCherry inh: inactive

Results for CC1Cc2ccccc2N1C(=O)c1cc2cccnc2n(C)c1=O (stereo not given) ?
Vaccinia Venus: inactive; VACV mCherry inh: inactive; MARV entry inh: inactive; Lassa entry inh: inactive

How did O=C(Nc1sc2c(c1C(=O)Nc1ccc(Cl)cc1)CCCC2)c1cccs1 do in these assays?
Vaccinia Venus: inconclusive; VACV mCherry inh: 13µM; Lassa entry inh: inactive

What do the screens show for `CCC(CC)C(=O)Nc1ccc(C(=O)c2ccccc2)cc1`?
CHX counter: 18; Vaccinia Venus: inactive; VACV mCherry inh: inactive; Shiga toxin inh: 50; MARV entry inh: inactive; Lassa entry inh: inactive

How did COc1ccccc1CNC(=O)C(=O)NCC(c1cccnc1)N1CCN(c2ccccc2)CC1 (stereo not given) do in these assays?
Vaccinia Venus: inactive; VACV mCherry inh: inactive; Lassa entry inh: inactive

How did O=C(CN1C2CCCC1CC(NC(=O)C1CCCCC1)C2)Nc1ccccc1C(F)(F)F (stereo not given) do in these assays?
CHX counter: inactive; Vaccinia Venus: inactive; VACV mCherry inh: inactive; Shiga toxin inh: inactive; MARV entry inh: inconclusive; Lassa entry inh: inconclusive

Results for C/C(CC(=O)Nc1cc(C)ccn1)=N\NC(=O)c1ccncc1 ?
CHX counter: 8.6; Vaccinia Venus: inactive; VACV mCherry inh: inactive; Shiga toxin inh: inactive; MARV entry inh: inactive; Lassa entry inh: inactive

Results for Cc1ccc(NC(=O)c2ccc(OC(=O)c3ccco3)cc2)cc1 ?
CHX counter: 36; Vaccinia Venus: inactive; VACV mCherry inh: inactive; Shiga toxin inh: 73; MARV entry inh: inactive; Lassa entry inh: inactive

What do the screens show for `COc1ccc(C(=O)Nc2ccc(N3CCCCC3)cc2)cc1Br`?
CHX counter: 37; Vaccinia Venus: inactive; VACV mCherry inh: inactive; Shiga toxin inh: 66; MARV entry inh: inactive; Lassa entry inh: inconclusive

Results for CCc1nnc(NC(=O)Cc2ccc(OC)cc2)s1 ?
CHX counter: inactive; Vaccinia Venus: inactive; VACV mCherry inh: inactive; Shiga toxin inh: inactive; MARV entry inh: inactive; Lassa entry inh: inactive

How did Cc1cnc(CNC(=O)CC2C(=O)NCCN2Cc2cccc(F)c2F)cn1 (stereo not given) do in these assays?
CHX counter: inactive; Vaccinia Venus: inactive; VACV mCherry inh: inactive; Shiga toxin inh: inactive; MARV entry inh: inconclusive; Lassa entry inh: inactive

What do the screens show for `NC(=O)c1oc2ccccc2c1NC(=O)c1nc2ccccc2s1`?
CHX counter: 41.4; Vaccinia Venus: inactive; Shiga toxin inh: 99.0; MARV entry inh: inconclusive; Lassa entry inh: inactive

How did CCN(CC)c1cc(C)c2cc(NC(=O)c3ccccc3Cl)ccc2n1 do in these assays?
Vaccinia Venus: inactive; VACV mCherry inh: inactive; MARV entry inh: inconclusive; Lassa entry inh: inactive

Results for Cc1cc(C)cc(OCc2nnc(N)s2)c1 ?
CHX counter: inactive; Vaccinia Venus: inactive; VACV mCherry inh: inactive; Shiga toxin inh: inactive; MARV entry inh: inconclusive; Lassa entry inh: inactive

What do the screens show for `CSCCC(NC(=O)c1ccccc1)C(=O)N1CC=C(c2ccccc2)CC1` (stereo not given)?
CHX counter: inactive; Vaccinia Venus: inactive; VACV mCherry inh: inactive; Shiga toxin inh: inactive; MARV entry inh: inconclusive; Lassa entry inh: 11.2µM

What do the screens show for `CCN1CCCC1CNC(=O)c1ccc(Sc2ccc(F)cc2)c([N+](=O)[O-])c1` (stereo not given)?
CHX counter: inactive; Vaccinia Venus: inactive; VACV mCherry inh: inactive; Shiga toxin inh: inactive; MARV entry inh: 6.3µM

Results for COC(=O)c1ccc(CSc2nnc3c(n2)[nH]c2ccccc23)cc1 ?
CHX counter: inactive; Vaccinia Venus: inactive; VACV mCherry inh: inactive; Shiga toxin inh: inactive; MARV entry inh: inactive; Lassa entry inh: inactive

How did CCOC(=O)N1CCC(NC(=O)c2cc(COc3ccccc3SC)on2)CC1 do in these assays?
CHX counter: 27; Vaccinia Venus: inactive; VACV mCherry inh: inactive; Shiga toxin inh: inactive; MARV entry inh: inactive; Lassa entry inh: inactive

What do the screens show for `Cc1ccc(NC(=O)Cn2cnc3cc([N+](=O)[O-])ccc3c2=O)c(Cl)c1`?
CHX counter: inactive; Vaccinia Venus: inactive; VACV mCherry inh: inactive; Shiga toxin inh: inactive; MARV entry inh: inactive; Lassa entry inh: inactive

Results for C=CCn1c(SCC(=O)NC2CCS(=O)(=O)C2)nnc1-c1cc2c(s1)CCC(CC)C2 (stereo not given) ?
CHX counter: 25; Vaccinia Venus: inactive; VACV mCherry inh: inactive; Shiga toxin inh: inactive; MARV entry inh: inactive; Lassa entry inh: inactive

Results for O=C(Nc1ccccn1)c1ccc2c(c1)OCCO2 ?
CHX counter: inactive; Vaccinia Venus: inactive; VACV mCherry inh: inactive; Shiga toxin inh: inactive; MARV entry inh: inconclusive; Lassa entry inh: inconclusive
